Source: PubChem BioAssay AID430 (Sanford-Burnham Center for Chemical Genomics, 2006)
Among all 63,000 compounds or so, about 1,100 (1.7%) were called active. What follows is part of a selection rich in actives, with near analogues and random picks from the rest. Potency and affinity values are given separately. Values without a mark were called inactive. Cut-off read from the data, not from the text of the source: active = cytotoxicity above about 50%; inactive = the rest.

Assay: HPDE-C7 pancreatic duct cell viability loss – fluorescence, HTS (AID 430);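 note: cells exposed to compound for 48 hours before viability readout; 0% = vehicle and 100% = reference cytotoxic drug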
Details: HPDE-C7 pancreatic duct cells viability, at 10 µM, stronger effect = higher value
[O-][N+]12CCN(CC1)c1ccccc12 showed a cytotoxicity of -14.6%. In the case of O=C(Nc1ccc2c(c1)OCO2)c1cc2n(n1)C(C(F)(F)F)CC(c1ccccc1)N2 (stereo not drawn), the cytotoxicity is reported as 64.2% (active). In the case of COc1cccc(-c2nnc(NC(=O)c3ccc(S(=O)(=O)N4CCOCC4)cc3)o2)c1, the cytotoxicity is reported as 13.7%. Work on O=C(c1ccco1)N1CCN(c2nc(C(F)(F)F)nc3c2nnn3Cc2ccccc2)CC1 yielded a cytotoxicity of 11.6%. With Cc1cc(NC(=O)CSc2nnc3c(C)cc4c(C)ccc(C)c4n23)no1 the cytotoxicity was 64.6% (active). In the case of COc1cccc2c1C(=O)c1c(O)c3c(c(O)c1C2=O)C[C@@](O)(C(C)=O)C[C@@H]3O[C@H]1C[C@H](N)[C@H](O)[C@H](C)O1, the cytotoxicity is reported as 108% (active). For COc1cc2[nH]c(=O)n(CCC(=O)N3CCN(c4cc(Cl)ccc4C)CC3)c(=O)c2cc1OC, the cytotoxicity was 63.8% (active). COc1ccccc1NC(=O)c1cc(S(=O)(=O)N2CCC3(CC2)OCCO3)ccc1F showed a cytotoxicity of 4.8%. Molecule CCN(c1cccc(C(F)(F)F)c1)S(=O)(=O)c1ccc2c(c1)CCN2C(=O)C1CC1 has a cytotoxicity of -11.3%. In the case of CCOC(=O)c1sc(NC(=O)c2cccs2)cc1C, the cytotoxicity is reported as -16.1%. For CCc1ccc2c(c1)C(C)=CC(C)(C)N2, the cytotoxicity was 3.5%. Molecule CCCCS(=O)CC(COc1ccc(Cl)cc1)OC(=O)c1ccccc1 (stereo not drawn) has a cytotoxicity of -8.9%. Molecule O=C(Cn1c(=O)n2ncnc2c2c3c(sc21)CCCC3)c1ccccc1 has a cytotoxicity of -18.5%. Work on CSCSC1=C(C#N)C(c2ccccc2Cl)C(C(C)=O)=C(C)N1 (stereo not drawn) yielded a cytotoxicity of 21.5%. Molecule Cc1nc(SCC(=O)N2CCN(c3ccccc3)CC2)c2oc3ccccc3c2n1 has a cytotoxicity of 48.5%. In the case of COC(=O)c1ccsc1NC(=O)c1ccc(Cl)s1, the cytotoxicity is reported as -0.2%. COc1ccc(-c2cc(C(F)(F)F)nc(SCC(=O)Nc3cc(C)on3)n2)cc1 gave a cytotoxicity of -21.7%. COc1ccc(C(=O)CSc2nnc(-c3ccco3)n2C)cc1 showed a cytotoxicity of -10.7%. In the case of Cc1ccc2cccc(OC(=O)c3ccc4c(c3)OCCO4)c2n1, the cytotoxicity is reported as 53% (active). In the case of CCN1C(=O)c2cccc3c(NC(=O)c4cccc(N5C(=O)CCC5=O)c4)ccc1c23, the cytotoxicity is reported as -19.8%. In the case of CNC(=O)c1ccc(N(Cc2ccccc2)S(C)(=O)=O)cc1, the cytotoxicity is reported as 2.3%. Work on C=CCn1c(NC(=O)c2ccccc2)c(C#N)c2nc3ccccc3nc21 yielded a cytotoxicity of 45.1%. In the case of CC1CN(S(=O)(=O)c2ccc(C(=O)Nc3nnc(-c4ccc5c(c4)CCCC5)o3)cc2)CC(C)O1 (stereo not drawn), the cytotoxicity is reported as 41.7%. O=C(NCCCN1CCCC1=O)NC12CC3CC(CC(C3)C1)C2 showed a cytotoxicity of -16.8%. With CCC1Oc2ccccc2N(CC(=O)NCCC2=CCCCC2)C1=O (stereo not drawn) the cytotoxicity was 0.8%. CCC(=O)Nc1nonc1-c1nc2ccccc2n1Cc1ccccc1 showed a cytotoxicity of 6.6%. Work on CCOc1nc(-c2ccccc2)ccc1-c1noc(-c2ccncc2)n1 yielded a cytotoxicity of 5.2%. Cc1cc(C)n2nc(SCC#N)nc2n1 gave a cytotoxicity of 1.5%. Cc1cc(C(=O)NCC2CCCO2)n(-c2ccccc2)n1 (stereo not drawn) gave a cytotoxicity of 0.2%. Molecule CCCn1c(NC(=O)c2ccc(C)cc2)nc2ccccc21 has a cytotoxicity of -34.1%. For Cc1ccccc1-n1c(C)nnc1SCC(=O)N1CC(=O)Nc2ccccc21, the cytotoxicity was 4.2%. Molecule CCCn1c(N)c(N(C)C)c(=O)n(CC(=O)Nc2ccc(OC(F)(F)F)cc2)c1=O has a cytotoxicity of -2.7%. For COc1ccc(CNC(=O)C2CC(c3ccc(OC)cc3)=NO2)cc1 (stereo not drawn), the cytotoxicity was 17.5%. With COc1ccc(C2CC(c3ccccc3)Nc3nc(NC(=O)c4ccco4)nn32)cc1 (stereo not drawn) the cytotoxicity was -5.5%. Molecule Cn1c(SCc2ccccc2)nnc1-c1ccncc1 has a cytotoxicity of -1.5%. With CCCc1nc(NCc2ccco2)c(C#N)c2c1COC(C)(C)C2 the cytotoxicity was -13.3%. Work on COc1cc2c(cc1OC)C(c1cc(OC)c(OC)c(OC)c1)NCC2 (stereo not drawn) yielded a cytotoxicity of 4.6%. O=C(CCn1c(=O)[nH]c2ccccc2c1=O)N1CCN(c2cccc(C(F)(F)F)c2)CC1 gave a cytotoxicity of -11.5%. CC(=O)Oc1c(S(=O)(=O)c2ccccc2)c(C)nn1C(C)(C)C showed a cytotoxicity of 13.3%. CCCCN1Cc2cc(C(=O)c3cc(F)ccc3O)cnc2NC1=O showed a cytotoxicity of 6.2%. With CN1CCN(Cc2c(O)ccc3c(=O)c(Oc4ccccc4Cl)c(C(F)(F)F)oc23)CC1 the cytotoxicity was -17%. With CC(C)c1nc(N2CCN(C(=O)c3ccco3)CC2)c2c3c(sc2n1)CCCC3 the cytotoxicity was -21.7%. COc1ccc(CNC(=O)c2cc(-c3ccc(OC)c(OC)c3)on2)cc1 showed a cytotoxicity of 1%. With Cc1ccc(-c2noc(-c3cccs3)n2)cc1 the cytotoxicity was 0.6%. With CCOc1ccccc1CN(Cc1ccco1)S(=O)(=O)c1ccc(-n2cnnn2)c(OC)c1 the cytotoxicity was 56.5% (active). In the case of CCOC(=O)N1CCC2(CC1)C(C(=O)C13CC4CC(CC(C4)C1)C3)C2(C#N)C#N (stereo not drawn), the cytotoxicity is reported as -15.7%. In the case of Cc1cc(=O)[nH]c2ccccc12, the cytotoxicity is reported as -2.8%. Cc1ccc(NC(=O)NC2(C(=O)NCc3ccco3)CCCCC2)cc1 showed a cytotoxicity of -5.6%. In the case of C=CCOc1nc2c(c(=O)n(C)c(=O)n2C)n1Cc1ccc(Cl)cc1, the cytotoxicity is reported as 59.6% (active). For CCCCCSc1nc2c(cnn2-c2ccccc2)c(=O)[nH]1, the cytotoxicity was 57.7% (active). With CCCCCCOc1ccc(C(=O)n2cnc(N)n2)cc1 the cytotoxicity was 71.3% (active). CCN(CC)S(=O)(=O)c1ccc(Cl)c(C(=O)Nc2nncs2)c1 gave a cytotoxicity of 2.1%. In the case of O=C(CCN1CCc2ccccc21)c1ccc2c(c1)OCCO2, the cytotoxicity is reported as 1.9%. In the case of CCOC(=O)Cn1c(=O)n(Cc2ccco2)c(=O)c2ccc(C(=O)NCCc3ccccc3)cc21, the cytotoxicity is reported as 7.2%. Molecule CCn1c(SCC(=O)N2CCCCC2)nnc1-c1ccc(S(=O)(=O)N2CCN(C)CC2)cc1 has a cytotoxicity of -22%. Molecule COc1ccc(OC)c(-c2cc(C(=O)NCCCn3ccnc3)no2)c1 has a cytotoxicity of 32.2%. In the case of CCCC(=O)N1CCN(c2ccc(NC(=O)c3cc4ccccc4o3)cc2)CC1, the cytotoxicity is reported as -13.7%. Work on c1ccc(Cc2nnc3sc(Nc4ccccc4)nn23)cc1 yielded a cytotoxicity of 3%. In the case of CC1CCN(C(=O)CNC(=O)Cn2ccc3ccccc3c2=O)CC1, the cytotoxicity is reported as -13.9%. Molecule O=C(Nc1ccc(Cl)cc1)Nc1ccccc1C(=O)NCc1ccco1 has a cytotoxicity of 8.1%. Work on O=C(O)/C=C/c1ccc(O)c(O)c1 yielded a cytotoxicity of -18.3%. COc1ccc(NC(=O)C2CCCN(c3c4c(nc5ncnn35)CCC4)C2)cc1 (stereo not drawn) showed a cytotoxicity of -37.1%. With Cc1cccn2c(=O)c3cc(C(=O)N4c5ccccc5CC4C)n(C)c3nc12 (stereo not drawn) the cytotoxicity was 87.3% (active).
